# Six1-Eya2 inh = blocks human Six1 binding to Eya2; Q15475+O00167; hit rate 0.56% among 360,000; activity change, % (concentration not given with the values); AlphaScreen GST-Six1/His-Eya2 binding, biochemical; hits give low values; in the data active means activity change below about -65%; inconclusive means mostly about -30% to -63%
#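 AlphaScreen luminescence read after one hour at 37 °C in darkness. Pin-transferred compounds met GST-Six1 and His-Eya2 protein (5X stock 250 nM/500 nM) plus glutathione donor and Ni-chelate acceptor beads (5X, 50 ug/mL).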
# Eya2 phos inh = inhibitors of human Eya2 phosphatase activity. O00167. recombinant Eya2, OMFP fluorescence dephosphorylation (OMFP is methylfluorescein phosphate). Potency, µM (titrated, usually from 76.9 µM), inactives show at the top dose activity, negative = inhibition, hits mostly inhibitors. hit rate 0.006% among 330,000; further: potency means the concentration at half of the fitted maximal effect
#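 Eya2 (0.2 uM) preincubated 10 min at ambient with compound, then OMFP substrate added at 50 uM; 10 min reaction in 50 mM HEPES pH 7.5, 50 mM NaCl, 5 uM MgCl2, 0.05% BSA, 1 mM DTT. Fluorescence read at Ex 485/Em 525 nm.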
# CtBP-E1A blk = CtBP/E1A binding inhibition; AlphaScreen GST-E1A/His-CtBP binding, 1536-well; hits give low values; activity change, % (no concentration beside the values); hit rate 0.49% among 340,000; in the data active means activity change below about -65%; inconclusive means mostly about -30% to -63%
#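 GST-E1A and His-tagged CtBP (125 nM each as 5X stock) were preincubated with pin-transferred compound for 2 h at 37 °C in the dark, then glutathione donor and nickel acceptor beads were added for 1 h before AlphaScreen reading.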
# L3MBTL1 inh = inhibitors of human L3MBTL1. AlphaScreen L3MBTL1–H3K9me1 peptide binding. AID 485360. Potency, µM (series often up to 57.1 µM), for the others: at the highest dose activity, negative = inhibition, actives largely listed as inhibitors. hit rate 0.66% among 230,000; further: potency means the concentration at half of the fitted maximal effect; nearly all actives have a fitted effect of over 60% in size
# Target sequence (Q9Y468 whole entry, looked up): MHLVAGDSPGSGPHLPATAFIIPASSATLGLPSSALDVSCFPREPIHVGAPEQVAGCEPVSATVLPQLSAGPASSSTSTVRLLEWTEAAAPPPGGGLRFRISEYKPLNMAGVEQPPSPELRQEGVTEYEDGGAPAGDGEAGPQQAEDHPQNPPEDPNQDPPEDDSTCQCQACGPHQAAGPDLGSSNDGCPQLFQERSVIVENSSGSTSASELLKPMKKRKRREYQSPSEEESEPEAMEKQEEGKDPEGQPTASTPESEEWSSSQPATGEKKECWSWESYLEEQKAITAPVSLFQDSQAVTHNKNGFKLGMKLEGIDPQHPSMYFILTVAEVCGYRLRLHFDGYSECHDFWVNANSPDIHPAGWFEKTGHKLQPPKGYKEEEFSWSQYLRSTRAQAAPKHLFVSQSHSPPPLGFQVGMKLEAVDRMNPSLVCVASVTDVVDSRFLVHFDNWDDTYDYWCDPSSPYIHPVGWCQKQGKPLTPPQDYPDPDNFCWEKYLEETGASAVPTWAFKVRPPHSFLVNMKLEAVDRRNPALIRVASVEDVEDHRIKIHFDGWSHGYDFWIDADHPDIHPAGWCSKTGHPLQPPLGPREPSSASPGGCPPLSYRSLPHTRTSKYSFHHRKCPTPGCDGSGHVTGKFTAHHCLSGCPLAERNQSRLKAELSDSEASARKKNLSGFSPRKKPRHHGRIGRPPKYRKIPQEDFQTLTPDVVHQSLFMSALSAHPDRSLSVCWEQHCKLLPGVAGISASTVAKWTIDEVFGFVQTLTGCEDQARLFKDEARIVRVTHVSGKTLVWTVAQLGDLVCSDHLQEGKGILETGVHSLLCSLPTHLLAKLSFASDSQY
#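 AlphaScreen assay: L3MBTL1 (50 nM final) was preincubated 30 min at room temperature with biotinylated H3(1-15)K9me1 peptide (75 nM final), then 30 min with library compounds; streptavidin donor and nickel chelate acceptor beads (10 ug/mL final) added, 30 min dark.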
# B2AR arrestin = agonists driving beta-arrestin recruitment to human beta2-adrenergic receptor. beta-arrestin recruitment to beta2AR, cell-based reporter. Potency, µM (highest dose often 46.1 µM), for the others: at the highest dose activation, usual class: activators. hit rate 0.02% among 330,000;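 further: potency means the concentration at half of the fitted maximal effect; 0% = DMSO controls and full agonism = EC100 isoproterenol or metaproterenol; nearly all actives have a fitted effect of over 65% in size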
# * = called active by the depositor; ? = inconclusive; · = no result shown; [ ] = another dose, or the depositor's remark. Only some compounds are listed: those with a hit (about 0.9% of all), similar ones and a draw of the others. Unless noted, the call rests on the fitted dose curve; in most records, active means well fitted curve in the direction sought with a large enough effect; inconclusive means small, poorly fitted or top-dose-only effect, or another doubt; inactive means no such curve, though single readings can be large; an effect the other way counts as inactive or inconclusive. Unless noted, on the % scale 0 is the no-effect control and ±100 the full control effect.
SMILES,Six1-Eya2 inh,Eya2 phos inh,CtBP-E1A blk,L3MBTL1 inh,B2AR arrestin
COc1cccc(S(=O)(=O)Nc2ccc3c(c2)[C@H]2C[C@H](CC(=O)N[C@@H](C)c4ccccc4)O[C@H](CO)[C@H]2O3)c1,0,·,2,·,·
Oc1ccc(/C=N/NC(=S)NCCN2CCOCC2)c(O)c1,-90*,12%,·,22µM*,0%
CN(C)c1nc(N)nc2c1ncn2C1OC(CO)CC1O (stereo unspecified),-4,·,-2,·,·
Nc1ccccc1CCc1ccccc1N,0,·,-7,·,·
Cc1ccccc1C(=O)NNC(=S)NC(=O)c1ccccc1,-4,7%,-3,10%,-1%
O=C(N/N=C/c1ccc(O)cc1O)c1ccncc1,-93*,-4%,-91*,·,0%
COc1ccc(C2=Nn3c(nnc3-c3ccc(OC)cc3)SC2)cc1,-18,0%,-28,-11%,0%
Cc1cc(C)c(C)c(S(=O)(=O)N2CCC(C(=O)NCC(c3ccccc3)N(C)C)CC2)c1C (stereo unspecified),4,2%,-8,·,0%
Cn1cccc1/C=C1\SC(=S)N(NC(=O)c2ccccc2Cl)C1=O,-72*,-13%,?,-10%,-2%
CCN(CC)c1ccc(/C=N/N2CCN(Cc3ccccc3Cl)CC2)cc1,-74*,-1%,-27,?,0%
O=C(N/N=C/c1sc(=O)[nH]c1-[n+]1ccc2ccccc2c1)c1ccccc1[O-],?,13%,-75*,·,0%
COc1cc2c(cc1OC)-c1cc(Nc3ccc(C(=O)O)cc3)nc(=O)n1CC2,?,5%,-14,·,-2%
CC(C)C(=O)NC(c1ccccc1)c1cc([N+](=O)[O-])c2cccnc2c1O (stereo unspecified),-90*,8%,-91*,10µM*,0%
COc1cc2c(cc1OC)C1O[C@](CCCCN3C(=O)c4ccccc4C3=O)(C2)OC2=C1C(=O)CC(C)(C)C2,·,13%[15.4 µM],·,·,0%[9.22 µM]
O=C(N/N=C(\c1ccccc1)c1ccccn1)c1cccc([N+](=O)[O-])c1,-91*,-6%,·,·,0%
O=C(N/N=C\c1ccncc1)c1ccccc1O,-3,0%,-8,·,0%
Cc1cc(=O)oc(C)c1C(=O)NCc1ccccn1,-81*,4%,?,?,-1%
Cc1nc2ccccc2nc1N/N=C/c1ccc(O)cc1,-23,-1%,-7,-18%,0%
O=[N+]([O-])c1ccccc1N/N=C/c1c[nH]c2ccccc12,-84*,-9%,-78*,?,0%
COc1cc(/C=C2\C(C)=C(C#N)c3nc(N)c(C#N)c(C)c32)ccc1OCC(=O)O,-73*,-1%,-18,?,0%
COc1cc(/C=N/NC(=O)C2COc3ccccc3O2)cc(OC)c1OC (stereo unspecified),-1,-1%,-9,-9%,-1%
O=C(N/N=C/c1ccccc1)c1cc(=O)[nH]c2ccccc12,2,6%,5,-4%,0%
Cc1cc2c(s1)c1c(C)nn(Cc3ccc(F)cc3)c(=O)c1n2C,·,-12%,·,2%,0%
CCOC(=O)c1ccccc1NC(=O)Cc1ccc(S(=O)(=O)N2CCCC2)s1,-6,3%,-3,-11%,1%
O=C(CSc1n[nH]c(-c2ccccc2)n1)Nc1ncccn1,-7,-5%,2,-2%,0%
SMILES,Six1-Eya2 inh,Eya2 phos inh,CtBP-E1A blk,L3MBTL1 inh,B2AR arrestin
O=[N+]([O-])c1cccc(C=NNc2ccc3ccccc3n2)c1O,-91*,·,-95*,·,·
Cc1cc(C)n(CCC(=O)N/N=C/c2c(O)ccc3ccccc23)n1,-89*,-4%,·,·,-1%
Cc1ccc(O)c(/C=N/NC(=O)CN2CCCC2)c1,-65*,1%,·,?,-1%
O=C(N/N=C/c1ccccc1O)C1CC(=O)N(c2ccc(Cl)cc2)C1 (stereo unspecified),?,-5%,-84*,·,0%
O=C1c2c(O)cccc2C(C2OC(CO)[C@@H](O)[C@H](O)[C@H]2O)c2cc(CO)cc(O)c21 (stereo partly specified),5,-20%,-1,-6%,0%
COc1ccc(NC(=O)CCCNC(=O)c2ccc(Cl)cc2)cc1S(=O)(=O)N1CCOCC1,0,·,-17,·,·
Cc1c(CC(=O)O)c(=O)oc2cc3occ(-c4ccccc4)c3cc12,-3,-5%,0,·,-1%
O=C(CNC(=O)c1ccccc1)N/N=C/c1cc(Br)ccc1O,-65*,3%,10,-5%,0%
COC(=O)CCCC[C@H]1SC[C@H]2NC(=O)N[C@]21O,·,14%,·,2.2µM*,0%
NC(CCc1ccccc1)c1csc(Nc2ccc(C(=O)NCCCO)cn2)n1 (stereo unspecified),?,·,-69*,·,·
O=C1c2cccc(Cl)c2C(=O)c2c1cccc2N1CCCC1,-91*,·,-90*,·,·
CCOc1ccc(C(=O)N/N=C(\c2ccccc2)c2ccccn2)cc1,?,10%,-67*,-12%,3%
O=C(N/N=C/c1cc(Cl)cc(Cl)c1O)c1ccncc1,-92*,17%,·,28µM*,0%
O=C(Nc1nc(-c2ccccn2)cs1)c1ccc(Br)s1,?,0%,-71*,·,0%
O=C(Nc1ccccc1C(=O)O)c1ccc(NC(=O)C2CCCCC2)cc1,-83*,5%,-77*,·,-1%
CN1C(=O)/C(=C\c2ccc(N(C)C)cc2)OC1=S,2,32%,8,19%,0%
O=C(Nc1ccccc1)c1ccc(NC(=O)C2CC2)cc1,0,8%,2,·,0%
COc1ccc(NC(=O)CSc2cccc3cccnc23)c(OC)c1,-21,-3%,-6,0%,0%
CCn1nc(C)cc1C(=O)N1CCCC(C(=O)c2ccc(OC)cc2C)C1 (stereo unspecified),0,2%,3,·,0%
N#C/C(=C\c1ccc(O)c(O)c1)C(=O)N1CCCC1,-9,2%,4,-2%,-1%
CCOC(=O)C1CCN(Cc2ccc(O)c3ncccc23)CC1,-92*,2%,-98*,28µM*,?
CC(OC(=O)Cc1n[nH]c(=O)c2ccccc12)C(=O)Nc1ccc(F)cc1Cl (stereo unspecified),4,-15%,8,2%,0%
COc1ccc(Nc2nc(-c3ccccc3)c(C(=O)Nc3cccnc3)s2)cc1,-3,9%,10,·,0%
CCn1c(=O)n(CC(=O)NCC2CCCO2)c(=O)c2c3c(sc21)COC(C)(C)C3 (stereo unspecified),4,5%,6,·,0%
CC1=NN(c2ccccc2)C(=O)/C1=C\C=C\c1ccccc1,-2,-22%,5,-8%,-1%
Cc1cc(NC(=O)CSc2nnc(CNC(=O)c3c(F)cccc3F)o2)no1,?,-5%,-80*,·,0%
